Sm TGR block = blocks Schistosoma mansoni thioredoxin glutathione reductase | Q962Y6 | purified TGR, DTNB reduction, TNB absorbance 405 nm | Potency, µM (titrated, usually from 114 µM), most hits filed as inhibitors | hit rate 3% among 360,000 | AID 485364; note: nearly all actives have a fitted effect of over 60% in size
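TGR 20 nM + NADPH 100 uM (dispensed conc.), cpd preinc 15 min RT; start with NADPH (500 uM addition) then DTNB (15 mM addition). Kinetic TNB absorbance, 405 nm filter. Four-parameter Hill fit across titration.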
FMDV antiviral = blocks foot and mouth disease virus; AID 1159524; hit rate 1.2% among 410,000; FMDV antiviral cell-based qHTS; Potency, µM (doses to about 57.9 µM), actives largely listed as inhibitors; calls by dose curve; tested in HEK293T cells; note: read-out not given here; nearly all actives have a fitted effect of over 45% in size
LASV entry inh = inhibitors of Lassa virus binding or cell entry; Potency, µM (top dose mostly 37.9 µM), hits mostly inhibitors; hit rate 1.2% among 300,000; Lassa virus pseudotype entry inhibition, cell reporter; calls by dose curve; tested in HEK293 cells; note: nearly all actives have a fitted effect of over 50% in size
RE007 growth inh = less growth of the S. pombe RE007 Vpr strain; S. pombe RE007 Vpr strain, BacTiter-Glo ATP luminescence, 24 h; Potency, µM (doses to about 92.2 µM), actives largely listed as inhibitors; hit rate 0.21% among 360,000; AID 651644; active = well fitted falling curve with a large enough effect; inconclusive = small, poorly fitted or top-dose-only effect; inactive = no such curve, though single readings can be large or run the other way; note: nearly all actives have a fitted effect of over 50% in size
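Fission yeast strain RE007, carrying one chromosomally integrated HIV-1 vpr copy, was seeded at OD 0.01 in PMG+AL medium with 23 nL pinned compound. After 24 h at 30 °C and 99% humidity, viability was read by BacTiter-Glo luminescence.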
HCV inh = blocks hepatitis C virus; Huh7.5.1 HCVcc-Cre infection, luciferase reporter, 44 h; hit rate 3.4% among 340,000; Potency, µM (titrated, usually from 41.8 µM), actives largely listed as inhibitors; AID 651820
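Whole-lifecycle infectious HCVcc-Cre system; cells 1,000/well, compound then virus (~0.5 moi) added 4 h after plating, 44 h culture. Luciferase read 15 sec following 15 min substrate incubation, room temp.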
Marburg entry inh = inhibitors of Marburg virus binding or cell entry; hit rate 1.8% among 300,000; Marburg virus pseudotyped entry inhibition, cell reporter; Potency, µM (titrated, usually from 37.8 µM), most hits filed as inhibitors; calls by dose curve; tested in HEK293 cells
Of the large screens only hits and unclear results are named; the others gave an inactive call. Shown are actives, neighbours in structure and some others; about 7.2% of the full set was active somewhere. Unless noted, calls come from the whole dose curve; as a rule, active = well fitted curve in the direction sought with a large enough effect; inconclusive = small, poorly fitted or top-dose-only effect, or another doubt; inactive = no such curve, though single readings can be large; an effect the other way counts as inactive or inconclusive.

COc1ccc(Cl)cc1NC(=O)NC(C)c1ccncc1 (centres undefined)	HCV inh 7.08µM
CCc1cccc2c(C(=O)COC(=O)c3ccc([N+](=O)[O-])s3)c[nH]c12	RE007 growth inh inconclusive, HCV inh 28.2µM
Cc1nc(CN2CCN(C(=O)CC3(c4ccccc4Cl)CC(=O)N(C)C3=O)CC2)cs1 (centres undefined)	none (no result: Sm TGR block, LASV entry inh, RE007 growth inh, HCV inh, Marburg entry inh)
Oc1ccc(-c2nc3c4c(ncn3n2)-c2ccccc2CC42CCCC2)cc1	FMDV antiviral 25µM, HCV inh inconclusive
CCOC(=O)c1sc2nc(N3CCOCC3)c3c(c2c1N)CCN(Cc1ccccc1)C3	LASV entry inh 16µM, Marburg entry inh inconclusive
CC(=O)c1c(C)[nH]c(C(=O)Nc2nccs2)c1C	LASV entry inh inconclusive, HCV inh 10µM, Marburg entry inh inconclusive
O=c1oc2ccccc2c(Cl)c1CN1CCCCC1	Sm TGR block 4.47µM, FMDV antiviral inconclusive, HCV inh inconclusive (no result: LASV entry inh, Marburg entry inh)
O=C(CCSCc1cnn(-c2ccccc2)c1-n1cccc1)NCc1ccc(Cl)cc1	none (no result: RE007 growth inh, HCV inh)
CNc1oc(-c2ccccc2F)nc1S(=O)(=O)c1ccc(C)cc1	Sm TGR block 14µM
COc1ccc(NC(=O)CSc2nc3ccc(Nc4nc(N5CCOCC5)nc(N5CCOCC5)n4)cc3s2)cc1	HCV inh 10µM (no result: LASV entry inh, Marburg entry inh)
C=C(CN(C)C)C(=O)c1ccc(OC2OC(COC(C)=O)C(OC(C)=O)C(OC(C)=O)C2OC(C)=O)cc1 (centres undefined)	FMDV antiviral 10µM, LASV entry inh inconclusive, HCV inh inconclusive, Marburg entry inh inconclusive (no result: Sm TGR block)
CCOC(=O)N1CCN(S(=O)(=O)c2ccc(C)cc2)C1c1ccc(OC)cc1 (centres undefined)	LASV entry inh 23.1µM, Marburg entry inh inconclusive
Cc1nn(-c2ccccc2)c(Cl)c1C(=O)Nc1nnc(C2CCCCC2)s1	LASV entry inh inconclusive, Marburg entry inh inconclusive
CCOc1ccccc1CNC(=O)c1cc2c(=O)n(Cc3cccnc3)ccc2nc1C	none (no result: RE007 growth inh, HCV inh, Marburg entry inh)
O=C(CCCN1C(=O)/C(=C/c2ccccc2Cl)SC1=S)NNC(=O)c1ccc(Cl)cc1Cl	FMDV antiviral 8.9µM (no result: LASV entry inh, Marburg entry inh)
Cc1cc(C(=O)COC(=O)c2cc(O)c3ccccc3c2O)c(C)n1CC1CCCO1 (centres undefined)	Sm TGR block 20µM, HCV inh inconclusive, Marburg entry inh inconclusive
Cn1c(-c2ccc([N+](=O)[O-])cc2)nc2ccccc21	Marburg entry inh inconclusive (no result: Sm TGR block)
Cc1cc2n(n1)C(c1cn(-c3ccccc3)nc1C)Nc1ccccc1-2 (centres undefined)	none
Cc1cc(C)nc(NC(N)=NCCc2ccccc2)n1	FMDV antiviral inconclusive, LASV entry inh inconclusive, HCV inh 11µM, Marburg entry inh 7.1µM (no result: Sm TGR block)
COc1cccc(OC)c1-c1cc(C(=O)NC2(C(=O)O)C3CC4CC(C3)CC2C4)nn1-c1ccc(C(=O)N(C)CCCN(C)C)cc1C(C)C (centres undefined)	none (no result: Sm TGR block, LASV entry inh, RE007 growth inh, HCV inh, Marburg entry inh)
Cc1cc(C(=O)COC(=O)c2ccccc2Br)c(C)n1CC1CCCO1 (centres undefined)	FMDV antiviral 0.398µM, LASV entry inh inconclusive, HCV inh inconclusive, Marburg entry inh inconclusive
Cc1ccc2occ(CN3CCN(c4ccccc4)CC3)c(=O)c2c1	Sm TGR block 25µM
CCN(C[C@H]1N[C@@](Cc2ccccc2)(C(=O)OC)[C@H]2C(=O)N(C)C(=O)[C@@H]12)S(=O)(=O)c1ccc(-c2ccccc2)cc1	HCV inh 17.8µM (no result: Sm TGR block, LASV entry inh, Marburg entry inh)
Cc1ccc(-n2nnnc2CNC(=O)c2ccccc2S(C)(=O)=O)cc1C	LASV entry inh inconclusive (no result: RE007 growth inh, HCV inh, Marburg entry inh)
Cc1c(-c2nc(N)nc(Nc3ccc(F)cc3)n2)oc2ccccc12	HCV inh 10µM, Marburg entry inh inconclusive
Cc1ccc2nc(N(CCN3CCOCC3)C(=O)CCS(=O)(=O)c3ccccc3)sc2c1	Marburg entry inh inconclusive
C=C(Cl)COc1ccc2c(CCC)cc(=O)oc2c1	HCV inh 10µM
COCc1[nH]nc2c1C(c1ccc(OC)c(OC)c1)C(C#N)=C(N)O2 (centres undefined)	none
Cn1c(C(=O)N2CCOCC2)cc2c(=O)n3ccccc3nc21	none
Nc1c(C(=O)NC2CC2)sc2nc3c(c(-c4ccco4)c12)CC/C3=C/c1ccco1	Sm TGR block 5.01µM, HCV inh inconclusive, Marburg entry inh 4.47µM
CCOC(=O)C1CCN(Cc2ccc(Cl)c(Cl)c2)CC1	FMDV antiviral inconclusive
COc1cc2c(cc1OC)CN(c1ccc([N+](=O)[O-])cc1Cl)CC2	FMDV antiviral inconclusive, RE007 growth inh inconclusive, HCV inh inconclusive, Marburg entry inh inconclusive
COC(=O)CN1C(=O)[C@H]2[C@@H](c3ccc(C)o3)N3C(=O)CN(Cc4ccccn4)C(=O)[C@@]3(C)[C@H]2C1=O	Sm TGR block 25µM (no result: LASV entry inh, Marburg entry inh)
Cc1ccc(F)cc1S(=O)(=O)NCc1nc(N2CCCC2)c2cccc(C)c2n1	none (no result: Sm TGR block, LASV entry inh, RE007 growth inh, HCV inh, Marburg entry inh)
COc1ccc(-c2cc3nc(C)c(CCC(=O)N4CCN(c5cc(C)ccc5C)CC4)c(C)n3n2)c(OC)c1	FMDV antiviral 28µM (no result: RE007 growth inh, HCV inh)
Cc1ccc(Nc2cc(C)c3ccc(O)cc3n2)cc1C	HCV inh 10µM (no result: LASV entry inh, Marburg entry inh)
Cc1cc(C)cc(OCC(=O)OCC(=O)Nc2c(C)n(C)n(-c3ccccc3)c2=O)c1	HCV inh 1µM
N=c1ccn(Cc2c(Cl)cccc2Cl)cc1	HCV inh inconclusive, Marburg entry inh inconclusive
CCN1C(=O)[C@H]2[C@@H](c3ccc(OC)cc3)N3C(=O)CN(CC4CC4)C(=O)[C@@]3(C)[C@H]2C1=O	HCV inh 10µM (no result: LASV entry inh, Marburg entry inh)
Cc1ccc(CCNC(=O)c2ccc(CNS(=O)(=O)c3ccccc3)cc2)cc1	LASV entry inh inconclusive (no result: RE007 growth inh, HCV inh)

Assay outcomes (PubChem BioAssay)
